In PubChem BioAssay (NCATS):
Inconclusive results are not listed. A number with no mark means an inactive call. The source made the active and inactive calls. The call rests on the fitted dose curve; in most records, active means well fitted cell-killing curve with a large enough effect; inconclusive means small, poorly fitted or top-dose-only effect; inactive means flat fitted curve, though single readings scatter. Bridge positions count the residues as written; N and C are the ends. Square brackets hold non-standard residues; d marks the D form. Side chains are listed from the residue outwards. Peptide text beside a SMILES is read from it. * marks the point of attachment. Phg(4-OMe) = COc1ccc([C@H](N)C(=O)O)cc1; d(aIle) = CC[C@H](C)[C@@H](N)C(=O)O; d(aThr) = C[C@@H](O)[C@@H](N)C(=O)O; NMeF = CN[C@@H](Cc1ccccc1)C(=O)O; Isobutyryl = CC(C)C(=O)*

assay: OV-SAHO Cancer Cell Toxicity qHTS against the NCATS CANVASS Library (AID 1347348); conditions: OV-SAHO viability, CellTiter-Glo luminescence, 72 h; series mostly up to 38.3 µM; activity change, negative = cytotoxicity: at the top concentration; further: nearly all actives have a fitted effect of over 55% in size
How it was run: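 Step one: seed 1000 cells per well. Step two: incubate 4 h. Step three: add test compounds in 11 concentrations. Step four: culture 72 h, then add CellTiter-Glo and record luminescence after 15min.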
On the % scale 0 is the no-effect control and ±100 the full control effect; potency means the concentration at half of the fitted maximal effect.

Row | SMILES | Potency | activity change, negative = cytotoxicity
1 | CCC(=O)CCCCC[C@@H]1NC(=O)[C@H]2CCCCN2C(=O)[C@H](C(C)C)NC(=O)[C@H](Cc2cn(OC)c3ccccc23)NC1=O | 14.9 µM (active) | –
2 | C/C(=C\[C@H](C)C(=O)CCCC1CC(=O)NC(=O)C1)[C@@H]1OC(=O)/C=C/CC/C=C/[C@H](O)[C@@H](O)[C@@H]1C | 0.747 µM (active) | –
3 | C/C=C(/C)c1c(Cl)c(O)c(C)c2c1Oc1c(Cl)c(O)c(Cl)c(C)c1C(=O)O2 | – | -23.9%
4 | COc1ccc([C@@H]2CC(=O)c3c(cc(O)c(C/C=C(\C)CCC=C(C)C)c3O)O2)cc1 | – | -12.7% [at 7.64 µM]
5 | O=c1cc(-c2ccc(O)c(O)c2)oc2cc(O[C@@H]3O[C@H](CO)[C@@H](O)[C@H](O)[C@H]3O)cc(O)c12 | 16.7 µM (active) | –
6 | CC[C@H](C)[C@H]1NC(=O)[C@@H](NC(=O)C(C)C)[C@@H](C)OC(=O)[C@H](COC(=O)CNC(C)=O)NC(=O)[C@@H]([C@@H](C)O)NC(=O)[C@H](Cc2ccccc2)N(C)C(=O)[C@H](c2ccc(OC)cc2)NC1=O (Isobutyryl-T[d(aIle)][Phg(4-OMe)][NMeF][d(aThr)]S([Gly-Ac]); ester 1-C) | – | -17.6%
7 | C[n+]1cc2cc(C(N)=O)[nH]c3c(=N)c(Cl)c(N)c1c23 | – | -15%
8 | C/C1=C/[C@@H](C)[C@H](O)[C@@H](O)/C=C/CC/C=C/C(=O)O[C@@H]1[C@H](C)C(=O)CCCC1CC(=O)NC(=O)C1 | – | -19.9%
9 | CC(=O)Oc1cc2c(c(OC(C)=O)c1C1CCc3cc(Cl)c(Cl)n31)C(=O)n1c-2cc(Cl)c1Cl (centres undefined) | 7.47 µM (active) | –
